FLuc modulator: inhibits or activates purified firefly luciferase, miR-21 counter-screen | AID 588342 | purified FLuc, Km substrates, luminescence inhibition | actives 6.9% (n = 360,000) | Potency, µM (doses to about 57.5 µM), for the others: at the top dose activity change, negative = inhibition, actives largely listed as inhibitors;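 further: plate controls were vehicle for no effect and reference inhibitor for full effect; nearly all actives have a fitted effect of over 55% in size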
Target sequence (P08659 whole entry, looked up): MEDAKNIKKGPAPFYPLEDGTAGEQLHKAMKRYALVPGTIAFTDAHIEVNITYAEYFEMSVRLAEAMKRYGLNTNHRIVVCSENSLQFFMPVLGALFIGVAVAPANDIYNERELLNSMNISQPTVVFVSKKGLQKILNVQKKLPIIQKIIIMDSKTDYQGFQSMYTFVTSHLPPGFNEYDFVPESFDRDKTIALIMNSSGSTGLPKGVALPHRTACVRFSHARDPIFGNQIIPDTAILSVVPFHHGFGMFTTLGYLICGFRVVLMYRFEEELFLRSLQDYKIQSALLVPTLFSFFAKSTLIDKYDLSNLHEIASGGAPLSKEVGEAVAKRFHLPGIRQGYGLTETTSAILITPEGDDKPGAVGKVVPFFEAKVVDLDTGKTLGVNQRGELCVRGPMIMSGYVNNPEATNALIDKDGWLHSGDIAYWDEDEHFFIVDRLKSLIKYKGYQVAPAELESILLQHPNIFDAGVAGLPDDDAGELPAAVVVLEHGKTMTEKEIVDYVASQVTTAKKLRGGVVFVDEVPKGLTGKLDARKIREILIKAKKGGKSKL
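Biochemical qHTS of compounds, final roughly 60 µM downward over six points, against 10 nM purified firefly luciferase using Km concentrations of substrates (10 uM D-luciferin, 10 uM ATP) in Tris acetate pH 7.5 buffer; luminescence output.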
SMN2 splice up: increases expression of the SMN2 splice variant. HEK293 SMN2-luciferase splicing reporter, luminescence, 30-36 h. Potency, µM (highest dose often 46.1 µM), for inactives: top-dose activity change, positive = activation, actives largely listed as activators. actives 2.8% (n = 210,000); further: % of control where 0% means no effect; nearly all actives have a fitted effect of over 55% in size
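HEK293 cells carry an SMN2 […]–luciferase reporter in which exon 7 inclusion puts luciferase in frame. Cells were plated 10-12 h before compound addition, then incubated 30-36 h at 37C. ONE-Glo luminescence was read; sodium butyrate at 4.5 mM final served as control.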
Rab9 promoter act: activators of Rab9 promoter; Huh7 Rab9 promoter-luciferase reporter, luminescence, 24 h; Potency, µM (series often up to 9.22 µM), inactives show at the highest dose activation, negative = inhibition, hits mostly activators; actives 2.8% (n = 320,000); further: % of control where 0% means no effect; nearly all actives have a fitted effect of over 60% in size
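Luminescence read-out: Huh7 cells stably expressing Rab9-luciferase, treated 24 h with compound at 37 °C, then lysed with luciferase reagent for 10 min at ambient before reading.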
ELG1 DNA repair: blocks ELG1-dependent DNA repair in HEK293T cells | Potency, µM (highest dose often 46.1 µM), without a hit: at the highest dose activity change, negative = inhibition, most hits filed as inhibitors | AID 504467 | actives 2.3% (n = 330,000) | HEK293T ELG1-luciferase reporter, luminescence, 16 h; DNA damage induced by 5-fluorouridine; further: on the % scale 0 is the no-effect control and ±100 the full control effect; nearly all actives have a fitted effect of over 55% in size
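5-Fluorouridine DNA damage + compound/DMSO, 2,000 cells/well, 16 h, 37 °C/5% CO2. ONE-Glo, 30 min RT, luminescence. Readout = decrease in reporter signal.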
NPC1 promoter act: activators of NPC1 promoter; Potency, µM (doses to about 9.22 µM), for inactives: at the top dose activation, usual class: activators; actives 2.4% (n = 320,000); AID 485313; Huh7 NPC1 promoter luciferase reporter, 24 h; further: % of control where 0% means no effect; nearly all actives have a fitted effect of over 60% in size
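Quantitative HTS used a cell-based reporter: Huh7 cells stably bearing the NPC1 promoter upstream of luciferase were treated with compounds for 24 h, and promoter activation was read as luminescence.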
ELG1 genotox: inducers of genotoxicity in HEK293T ELG1-luciferase cells | HEK293T ELG1-luciferase reporter, luminescence, 16 h | Potency, µM (series often up to 46 µM), inactives show top-dose activity change, positive = activation, most hits filed as activators | actives 1.3% (n = 330,000); further: % of control where 0% means no effect; nearly all actives have a fitted effect of over 60% in size
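After overnight (16 hr) compound treatment at 37 °C, ELG1-luciferase HEK293T cells were lysed with ONE-Glo; luminescence quantified 30 min later at room temperature.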
Active calls of the source: *; ? = inconclusive; · = no result shown; [ ] = dose if it differs, or a comment. Hits are enriched below; roughly 9.4% of the tested compounds scored in any of these assays. The call rests on the fitted dose curve; in most records, active means well fitted curve in the direction sought with a large enough effect; inconclusive means small, poorly fitted or top-dose-only effect, or another doubt; inactive means no such curve, though single readings can be large; an effect the other way counts as inactive or inconclusive. Potency means the concentration at half of the fitted maximal effect.

SMILES	FLuc modulator	SMN2 splice up	Rab9 promoter act	ELG1 DNA repair	NPC1 promoter act	ELG1 genotox
N#C/C(=N\Nc1ccc(Cl)cc1)C(=O)c1ccsc1	?	·	-3%	2.3µM*	12%	-5%
CCc1cc(C(=O)N2CCN(S(=O)(=O)c3ccccc3F)CC2)sc1C	·	·	-3%	-14%	0%	-1%
O=C(c1ccccc1)N1CCN(c2ncnc3c2cnn3-c2ccccc2)CC1	-21%	-19%	?	-4%	23%	-2%
COc1ccccc1NC(=O)c1ccc2[nH]c(C)c(C)c2c1	12µM*	·	2.8µM*	?	?	?
O=C(Nc1nc2nccc(-c3ccccc3)n2n1)c1ccc(F)cc1	1%	-24%	11%	17%	-6%	1%
O=C(N/C(=N\O)c1ccccc1)Nc1ccc(Cl)cc1	17µM*	·	-5%	21%	1%	?
CCc1c(-c2ccccc2)nc2nc(C)c(C)nn12	?	-17%	7%	?	2%	13%
COc1ccc(Cn2c(C3CC3)nc3ccc(NC(=O)C4CC4)cc3c2=O)cc1	4.3µM*	11µM*	1.6µM*	?	1.4µM*	2.6µM*
Cc1nn(-c2ccccc2)c2nc(N)c(C#N)c(-c3ccc(F)cc3)c12	1%	-50%	-3%	?	-4%	-8%
Cc1cc(-c2ccccc2)nc(N/N=C/c2ccccc2)n1	6.7µM*	·	?	?	?	17%
CC(=O)Oc1c(Br)cc(N(C(C)=O)S(=O)(=O)c2ccccc2)c2ccccc12	-13%	·	20%	23µM*	3%	-17%
COc1ccccc1-c1nnc(SCC(=O)N2CCOCC2)o1	?	8.9µM*	18%	?	15%	4%
O=C(NCc1cccc(Br)c1)c1cnn(-c2ccc(F)cc2)c1-n1cccc1	-19%	·	·	·	·	·
Cc1cc(C(=O)COc2ccccc2Cl)c(C)n1-c1ccc2c(c1)OCO2	21µM*	?	25%	?	19%	?
C=CCOc1c(Br)cc(/C=C2/NC(=S)N(C(C)=O)C2=O)cc1OC	1.5µM*	9%	-3%	-13%	0%	23%
COc1ccc(N2CCN(C(CNC(=O)C(C)C)c3ccc4c(c3)OCO4)CC2)cc1 (centres undefined)	0%	·	-4%	16%	-2%	3%
Cc1ccccc1OCC(=O)Nc1ccncc1	?	·	-4%	?	-6%	2%
CCOC(=O)N/N=C/c1c(C)nn(-c2cccc(C(F)(F)F)c2)c1Cl	-4%	-66%	-25%	18µM*	-24%	0%
COc1cccc(C(=O)CC2(O)C(=O)Nc3ccc(Cl)cc32)c1 (centres undefined)	3%	-14%	·	·	·	·
Cc1ccc(Cn2ccc(NC(=O)c3noc4c3CCCC4)n2)cc1	?	3%	?	?	?	21µM*
O=C(O)CN1C(=O)/C(=C/c2ccccc2Cl)Oc2ccccc21	?	·	-1%	3%	-4%	-3%
O=C(Nc1nc2ccccc2n1CCN1CCOCC1)c1cn(-c2ccccc2)nc1-c1ccccc1	-16%	-39%	3%	18µM*	2%	-13%
Cn1c(=O)c(=O)n(C)c2cc(NS(=O)(=O)c3ccc(Br)cc3)c(Cl)cc21	?	16%	·	·	·	·
Cc1c(C(=O)NCc2ccccc2Br)oc2c1-c1[nH]ncc1CC2	-3%	·	·	·	·	·
Cc1ccc(CNC(=O)CSc2ccsc2[N+](=O)[O-])cc1	?	?	1.4µM*	?	?	?
SMILES	FLuc modulator	SMN2 splice up	Rab9 promoter act	ELG1 DNA repair	NPC1 promoter act	ELG1 genotox
CCC(C)NC(=O)CSc1nnc(-c2ccc(C)cc2)c(-c2ccc(C)cc2)n1 (centres undefined)	-10%	·	·	·	·	·
O=C(N/N=C/c1ccco1)c1cc(-c2cccc3ccccc23)n[nH]1	17µM*	-15%	-3%	?	23%	9%
O=C(O)c1ccc(C=C(c2nc3ccccc3s2)c2nc3ccccc3s2)cc1	12µM*	0%	2%	-1%	-3%	-1%
COC(=O)N[C@@H](c1cccc(F)c1)C(C(C)=O)C(=O)OC (some centres undefined)	·	-5%	·	·	·	·
COc1ccc(N(C)S(=O)(=O)c2cccc(C(=O)Nc3nc(C)c(C(C)=O)s3)c2)cc1	-17%	·	4%	10µM*	2%	0%
COc1ccc(OCCOCCOc2ccc(C)cc2[N+](=O)[O-])cc1	?	2%	-6%	15%	0%	0%
COc1ccc(NC(=O)CSc2ccc3nc(-c4ccccc4)cn3n2)cc1OC	-18%	·	·	·	·	·
Cc1ccc(-c2cc(C(=O)NCc3ccccn3)c3ccccc3n2)cc1C	1.5µM*	13µM*	23%	?	19%	-4%
C[N+](C)(C)CC(=O)N1CCN(c2ccc3ccccc3n2)CC1	1%	·	-1%	0%	0%	0%
Cc1ccccc1C(=O)Oc1ccc2ccc(O)cc2c1	6.7µM*	·	-3%	?	?	5.8µM*
CC1=NN(c2ccc(Cl)c(C(=O)O)c2)C(=O)/C1=C\c1ccc(-c2ccc(C(=O)O)cc2)o1	27µM*	26%	5%	?	0%	1%
COC/C=C/C1=CC2=CC(=O)C(C)(OC(=O)c3cnc4ccccc4n3)C(=O)C2=CN1Cc1ccc2c(c1)OCO2 (centres undefined)	·	-9%[9.22 µM]	·	·	·	·
CCCOc1ccc(OC(=O)c2ccc(-c3ccc(CCC)cn3)cc2)cc1	0%	-54%	·	·	·	·
Cc1cc(C(=O)CN2C(=O)NC3(CCCCC3)C2=O)c(C)n1Cc1ccco1	7.6µM*	11µM*	1.4µM*	?	2.2µM*	6.5µM*
COc1cccc2cc(C(=O)NCCC3=CCCCC3)c(=O)oc12	?	13%	3%	14%	-1%	5%
COc1ccc(/C(C)=N/NC(=O)c2ccc(N(C)C)cc2)cc1	3%	-14%	-10%	15%	-4%	2%
Cc1cc(C(=O)CSc2nnc(-c3ccccc3F)o2)c(C)n1Cc1cccs1	?	-30%	-6%	?	-3%	1%
CCN(c1ccccc1)S(=O)(=O)c1cc(NC(=O)Nc2ccccc2C#N)ccc1Cl	1%	-22%	0%	21µM*	0%	-6%
Cc1nn(-c2ccccc2Cl)c(Cl)c1/C=N/Nc1cccc(C(=O)O)c1	0.12µM*	0.071µM*	0.035µM*	?	?	?
CC(C)(C)OC(=O)NCc1ccc(NC(=O)c2nc[nH]c2C(=O)NCCN(CCNC(=O)c2[nH]cnc2C(=O)Nc2ccc(CNC(=O)OC(C)(C)C)cc2)CCNC(=O)c2[nH]cnc2C(=O)Nc2ccc(CNC(=O)OC(C)(C)C)cc2)cc1	·	·	·	7%	·	3%
N#C/C(=C\c1ccc(Cl)c([N+](=O)[O-])c1)c1ccccn1	-14%	-4%	-3%	?	0%	?
COc1ccc(S(=O)(=O)N2CCc3ccccc32)cc1C(=O)O	2%	·	6%	-10%	6%	1%
CN(C)C=O	·	2%	·	·	·	·
